Test results taken from the supplement of paper PMC10849652.
Targets with a hit are over-represented here; the source holds about 7,900 in all. About 0.6% of all pairs of compound and target were hits. A number with no mark means an inactive call.

What was measured:
Assay in all cases: log2 fold change, soluble protein after heating vs DMSO (PISA); higher = thermal stabilisation; K562 cells, 10 uM, 30 min; active = over 0.2 and 3.5 SD of the protein, either way, in both replicates (recomputed)
[1] = compound: Cc1cccc(CC(=O)N2CCc3c2ccc(-c2cn(C)c4ncnc(N)c24)c3F)n1
Outline: (§1)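 K562 cells at 2×10^6 cells/mL were given 10 μM compound for 30 min. Aliquots then went through 3 min of heating across 48°C-58°C, were pooled, and were extracted in PBS with 0.5% NP-40 at 4°C, and the supernatant after 21,000xg for 90 min was quantified by TMTpro 16plex LC-MS/MS with channel sums equalised. Thermal stability relative to control samples, from duplicates, is given as log2 fold change.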

[2] = compound: Cc1cn(-c2cc(NC(=O)c3ccc(C)c(Nc4nccc(-c5cccnc5)n4)c3)cc(C(F)(F)F)c2)cn1 [nilotinib]
Outline: as §1

[3] = compound: Cc1nc(Nc2n[nH]c3c2CN(C(=O)N[C@H](CN(C)C)c2ccccc2)C3(C)C)c2sccc2n1
Outline: as §1

[4] = compound: Cc1nc(Nc2ncc(C(=O)Nc3c(C)cccc3Cl)s2)cc(N2CCN(CCO)CC2)n1 [dasatinib]
Outline: as §1

[5] = compound: Cc1ncc(-c2ccnc(Nc3ccc(S(C)(=O)=O)cc3)n2)n1C(C)C
Outline: as §1

[6] = compound: Cn1cc(-c2ccc3c(c2)CCN3C(=O)Cc2cccc(C(F)(F)F)c2)c2c(N)ncnc21
Outline: as §1

[7] = compound: NC(=O)Nc1cc(-c2cccc(F)c2)sc1C(=O)N[C@H]1CCCNC1
Outline: as §1

[8] = compound: NC(=O)c1cnc(N[C@@H]2CCCC[C@@H]2N)nc1Nc1cccc(-n2nccn2)c1
Outline: as §1

[9] = compound: NCC(=O)Nc1ccc(-n2nc(C(F)(F)F)cc2-c2ccc3c(ccc4ccccc43)c2)cc1
Outline: as §1

[10] = compound: Nc1ccccc1NC(=O)c1ccc(CNC(=O)OCc2cccnc2)cc1 [entinostat]
Outline: as §1

[11] = compound: O=C(CCCCCCC(=O)Nc1ccccc1)NO [vorinostat]
Outline: as §1

[12] = compound: O=C(CCCCCCNC(=O)c1cnc(N(c2ccccc2)c2ccccc2Cl)nc1)NO [citarinostat]
Outline: as §1

[13] = compound: O=C1NC(=O)C(c2cnc3ccccn23)=C1c1cn2c3c(cc(F)cc13)CN(C(=O)N1CCCCC1)CC2
Outline: as §1

[14] = compound: c1cc(OCCN2CCCCC2)cc(-c2n[nH]c3ccc(-c4nnc[nH]4)cc23)c1
Outline: as §1

[15] = compound: Cn1cc(-c2ccc3nnc(C(F)(F)c4ccc5ncccc5c4)n3n2)cn1
Outline: as §1

[16] = compound: Cn1cncc1[C@@](N)(c1ccc(Cl)cc1)c1ccc2c(c1)c(-c1cccc(Cl)c1)cc(=O)n2C [tipifarnib]
Outline: as §1

[17] = compound: FC(F)(F)c1ccc(/C=C/c2nc(COc3ccc(CCCCn4ccnn4)cc3)co2)cc1 [mubritinib]
Outline: as §1

[18] = compound: NC1(c2ccc(-c3nc4ccn5c(=O)[nH]nc5c4cc3-c3ccccc3)cc2)CCC1
Outline: as §1

[19] = compound: O=C(O)c1ccc2c(c1)nc(Nc1cccc(Cl)c1)c1ccncc12 [silmitasertib]
Outline: as §1

[20] = compound: Cc1ccc(NC(=O)c2ccc(CN3CC[C@H](N(C)C)C3)c(C(F)(F)F)c2)cc1Nc1nccc(-c2cncnc2)n1 [bafetinib]
Outline: as §1

Chain of UniProt Q5T8P6 (Q5T8P6 whole entry, looked up): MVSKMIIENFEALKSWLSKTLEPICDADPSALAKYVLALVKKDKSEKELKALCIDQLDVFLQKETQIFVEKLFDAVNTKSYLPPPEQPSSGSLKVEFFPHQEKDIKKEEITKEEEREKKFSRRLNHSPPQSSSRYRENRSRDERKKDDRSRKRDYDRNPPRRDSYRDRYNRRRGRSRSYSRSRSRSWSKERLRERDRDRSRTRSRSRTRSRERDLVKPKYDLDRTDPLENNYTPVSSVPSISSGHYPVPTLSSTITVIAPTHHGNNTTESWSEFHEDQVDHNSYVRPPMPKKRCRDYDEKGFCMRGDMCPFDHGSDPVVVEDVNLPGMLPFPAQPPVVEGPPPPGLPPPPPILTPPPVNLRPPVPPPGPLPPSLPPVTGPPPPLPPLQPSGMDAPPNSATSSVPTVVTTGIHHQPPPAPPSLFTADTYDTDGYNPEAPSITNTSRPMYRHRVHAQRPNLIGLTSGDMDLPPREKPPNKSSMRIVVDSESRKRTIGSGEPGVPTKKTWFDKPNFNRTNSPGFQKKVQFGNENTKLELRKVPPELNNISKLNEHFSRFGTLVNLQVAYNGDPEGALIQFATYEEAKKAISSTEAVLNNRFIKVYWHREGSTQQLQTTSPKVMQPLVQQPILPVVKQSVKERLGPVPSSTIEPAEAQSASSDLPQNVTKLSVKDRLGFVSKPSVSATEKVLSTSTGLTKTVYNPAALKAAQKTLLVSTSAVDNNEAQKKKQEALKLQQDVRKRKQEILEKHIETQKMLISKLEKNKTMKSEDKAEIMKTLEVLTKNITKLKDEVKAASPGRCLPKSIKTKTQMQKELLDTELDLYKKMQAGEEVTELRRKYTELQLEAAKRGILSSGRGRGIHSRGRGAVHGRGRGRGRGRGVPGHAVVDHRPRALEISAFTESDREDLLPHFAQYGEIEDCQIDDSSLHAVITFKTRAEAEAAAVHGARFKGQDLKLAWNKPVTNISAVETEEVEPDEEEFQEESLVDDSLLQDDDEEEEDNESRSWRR
Chain of UniProt Q6R327 (Q6R327 whole entry, looked up): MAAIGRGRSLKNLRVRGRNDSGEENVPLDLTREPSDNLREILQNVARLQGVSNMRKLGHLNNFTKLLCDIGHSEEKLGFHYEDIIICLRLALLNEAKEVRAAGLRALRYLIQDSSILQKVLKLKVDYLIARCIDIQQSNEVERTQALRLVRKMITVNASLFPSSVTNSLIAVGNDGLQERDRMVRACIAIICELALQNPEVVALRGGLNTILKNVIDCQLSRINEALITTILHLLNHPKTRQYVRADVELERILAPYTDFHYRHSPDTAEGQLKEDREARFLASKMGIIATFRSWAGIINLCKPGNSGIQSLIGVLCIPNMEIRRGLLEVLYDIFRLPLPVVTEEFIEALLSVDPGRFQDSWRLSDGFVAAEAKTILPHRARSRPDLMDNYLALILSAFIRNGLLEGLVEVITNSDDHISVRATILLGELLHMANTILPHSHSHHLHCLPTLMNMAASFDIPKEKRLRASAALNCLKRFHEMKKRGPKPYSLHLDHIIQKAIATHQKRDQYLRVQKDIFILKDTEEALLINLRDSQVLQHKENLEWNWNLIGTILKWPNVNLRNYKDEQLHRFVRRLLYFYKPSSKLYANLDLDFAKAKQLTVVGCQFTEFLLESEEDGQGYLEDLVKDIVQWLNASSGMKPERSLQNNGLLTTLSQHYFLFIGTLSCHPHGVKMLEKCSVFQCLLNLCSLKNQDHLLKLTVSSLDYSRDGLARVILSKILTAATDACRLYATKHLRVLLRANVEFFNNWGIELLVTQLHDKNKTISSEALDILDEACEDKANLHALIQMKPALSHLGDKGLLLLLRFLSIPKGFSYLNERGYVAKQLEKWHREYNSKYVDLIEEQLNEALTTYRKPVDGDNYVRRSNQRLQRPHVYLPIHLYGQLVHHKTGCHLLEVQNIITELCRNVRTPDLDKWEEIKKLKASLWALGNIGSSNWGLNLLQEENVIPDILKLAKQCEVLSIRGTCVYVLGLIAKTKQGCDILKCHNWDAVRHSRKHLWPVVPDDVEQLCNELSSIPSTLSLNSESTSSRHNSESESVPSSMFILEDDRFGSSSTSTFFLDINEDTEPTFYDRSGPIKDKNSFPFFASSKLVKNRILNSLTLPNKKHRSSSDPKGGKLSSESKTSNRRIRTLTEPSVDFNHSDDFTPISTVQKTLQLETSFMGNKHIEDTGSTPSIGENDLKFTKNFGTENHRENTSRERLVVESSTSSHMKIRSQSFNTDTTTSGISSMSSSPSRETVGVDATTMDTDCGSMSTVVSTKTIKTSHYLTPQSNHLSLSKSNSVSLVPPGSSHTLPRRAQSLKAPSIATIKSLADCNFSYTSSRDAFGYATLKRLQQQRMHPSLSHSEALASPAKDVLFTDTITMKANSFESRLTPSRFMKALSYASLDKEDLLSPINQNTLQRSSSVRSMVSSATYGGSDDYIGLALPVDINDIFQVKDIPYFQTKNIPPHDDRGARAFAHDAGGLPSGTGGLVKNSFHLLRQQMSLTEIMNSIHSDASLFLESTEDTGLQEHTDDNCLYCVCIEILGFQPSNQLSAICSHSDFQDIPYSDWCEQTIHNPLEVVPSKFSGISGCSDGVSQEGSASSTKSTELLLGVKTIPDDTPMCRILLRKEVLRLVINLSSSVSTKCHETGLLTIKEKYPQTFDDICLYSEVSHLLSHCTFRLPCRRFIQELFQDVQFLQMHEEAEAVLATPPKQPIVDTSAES
Chain of UniProt O14796 (O14796 whole entry, looked up): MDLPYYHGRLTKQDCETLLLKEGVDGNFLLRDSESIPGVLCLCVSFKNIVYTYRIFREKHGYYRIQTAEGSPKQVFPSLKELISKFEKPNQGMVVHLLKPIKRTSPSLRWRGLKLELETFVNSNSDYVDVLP
Chain of UniProt O43819 (O43819 whole entry, looked up): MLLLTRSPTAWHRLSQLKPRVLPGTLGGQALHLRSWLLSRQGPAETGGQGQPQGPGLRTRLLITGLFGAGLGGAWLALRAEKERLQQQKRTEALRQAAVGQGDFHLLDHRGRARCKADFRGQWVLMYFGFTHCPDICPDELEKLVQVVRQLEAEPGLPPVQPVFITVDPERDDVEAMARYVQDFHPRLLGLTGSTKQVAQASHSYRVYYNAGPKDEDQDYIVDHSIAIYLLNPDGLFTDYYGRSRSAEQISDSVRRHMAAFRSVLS
Chain of UniProt Q5RL73 (Q5RL73 whole entry, looked up): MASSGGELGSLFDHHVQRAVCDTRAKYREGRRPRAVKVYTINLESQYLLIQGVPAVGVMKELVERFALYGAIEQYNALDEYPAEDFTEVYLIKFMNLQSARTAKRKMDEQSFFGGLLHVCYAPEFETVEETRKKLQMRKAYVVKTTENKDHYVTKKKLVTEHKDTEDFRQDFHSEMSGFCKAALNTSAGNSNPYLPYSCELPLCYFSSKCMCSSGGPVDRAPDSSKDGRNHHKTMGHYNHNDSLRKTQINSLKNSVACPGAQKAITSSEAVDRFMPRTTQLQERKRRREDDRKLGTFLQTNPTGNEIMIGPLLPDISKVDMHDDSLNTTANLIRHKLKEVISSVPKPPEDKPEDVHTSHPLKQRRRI
Chain of UniProt O75056 (O75056 whole entry, looked up): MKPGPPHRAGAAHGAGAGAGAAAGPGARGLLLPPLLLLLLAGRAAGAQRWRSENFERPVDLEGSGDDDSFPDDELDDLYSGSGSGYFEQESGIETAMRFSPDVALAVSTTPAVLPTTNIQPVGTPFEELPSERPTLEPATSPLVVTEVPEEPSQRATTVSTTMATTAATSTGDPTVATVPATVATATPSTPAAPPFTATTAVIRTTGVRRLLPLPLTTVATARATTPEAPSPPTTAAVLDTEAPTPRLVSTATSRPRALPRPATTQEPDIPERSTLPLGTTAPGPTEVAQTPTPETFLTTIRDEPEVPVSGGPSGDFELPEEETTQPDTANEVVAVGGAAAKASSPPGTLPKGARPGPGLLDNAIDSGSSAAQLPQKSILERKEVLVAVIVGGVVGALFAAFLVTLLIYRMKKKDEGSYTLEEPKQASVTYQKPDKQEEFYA
Chain of UniProt Q86UA6 (Q86UA6 whole entry, looked up): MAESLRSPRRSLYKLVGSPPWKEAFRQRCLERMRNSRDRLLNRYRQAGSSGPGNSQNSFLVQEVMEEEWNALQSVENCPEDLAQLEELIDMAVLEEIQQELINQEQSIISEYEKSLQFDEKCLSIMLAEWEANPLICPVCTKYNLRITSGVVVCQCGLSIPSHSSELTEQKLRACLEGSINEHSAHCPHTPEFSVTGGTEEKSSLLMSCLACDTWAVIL

Target | log2 fold change [1] | log2 fold change [2] | log2 fold change [3] | log2 fold change [4] | log2 fold change [5] | log2 fold change [6] | log2 fold change [7] | log2 fold change [8] | log2 fold change [9] | log2 fold change [10] | log2 fold change [11] | log2 fold change [12] | log2 fold change [13] | log2 fold change [14] | log2 fold change [15] | log2 fold change [16] | log2 fold change [17] | log2 fold change [18] | log2 fold change [19] | log2 fold change [20]
SDC3 (UniProt O75056) | 0.419 | -0.004 | 0.07 | 0.073 | -0.036 | -0.019 | 0.044 | -0.016 | 0.026 | 0.035 | 0.211 | 0.354 | 0.09 | 0.174 |  |  |  |  |  | 
SH2D1B (UniProt O14796) | 0.018 | -0.421 | -0.319 | -1.18 (active) | 0.005 | -0.358 | -1.1 (active) | 0.04 | -0.024 | 0.055 | 0.101 | 0.413 | -0.018 | -0.062 | -0.069 | 0.045 | -0.187 | -0.135 | -0.111 | 
RBM26 isoform 3 (UniProt Q5T8P6) |  |  |  |  |  |  | -0.079 | -0.046 |  | 0.103 |  |  |  |  |  |  |  |  |  | 
RICTOR isoform 3 (UniProt Q6R327) | 0.141 | -0.102 | 0.176 | -0.044 | -0.023 |  | 0.075 | 0.054 |  | 0.044 | 0.211 | 0.066 | 0.289 | -0.155 |  | -0.052 |  |  |  | 
SAP30 (UniProt O75446) | 0.076 | 0.083 | 0.01 | -0.008 | 0.006 | -0.073 | 0.043 | 0.032 | 0.287 | 0.165 | 0.307 |  | 0.047 |  |  | 0.068 | -0.118 | 0.044 | 0.106 | 
SCAMP2 (UniProt H3BUB6) |  | -0.056 | 0.03 | 0 | -0.069 | 0.062 | -0.31 | -0.392 | -0.311 | -0.175 |  | -0.364 | -0.267 | -0.118 | 0.095 | 0.188 | 0.023 | 0.021 | 0.129 | -0.226
S100A10 (UniProt P60903) | -0.035 | 0.072 | -0.057 |  | -0.016 | 0.146 | 0.3 | 0.283 |  | 0.189 | -0.023 | 0.333 |  | 0.792 (active) |  | 0.131 |  |  |  | -0.026
RNF220 isoform 3 (UniProt Q5VTB9) |  |  |  |  |  |  |  | 0.115 |  |  |  |  |  |  |  | -0.282 |  |  |  | 
RPS3 (UniProt E9PJN9) | 0.076 |  |  | -0.207 |  |  |  |  |  |  | 0.2 | 0 |  | -0.048 | -0.159 |  |  |  |  | 
RBM48 isoform 2 (UniProt Q5RL73) | -0.012 | 0.13 | -0.006 |  | -0.034 | 0.047 | -0.334 | -0.008 |  | 0.262 | 0.005 |  | 0.029 |  | -0.457 | 0.127 |  |  |  | 0.118
SIK3 (UniProt H0Y4E8) | -0.122 | -0.053 | -0.179 | -0.037 | 0.003 | -0.016 | -0.022 | 0.08 | -0.038 | -0.075 | -0.053 | -0.053 |  | -0.098 | 0 | 0.251 | -0.035 | -0.22 | 0.054 | 
SAFB2 (UniProt K7EQU4) |  | 0.155 | 0.162 |  | -0.113 |  |  |  |  |  |  |  | 0.007 |  |  |  |  |  |  | -0.053
SERINC1 (UniProt Q9NRX5) |  | 0.121 | 0.081 | -0.034 | -0.064 |  | -0.061 | -0.241 | -0.174 | -0.009 |  | 0.088 | 0.032 | 0.022 | 0.054 | -0.112 | 0.057 | 0.004 | 0.197 | -0.135
RAPGEF4 (UniProt Q8WZA2) |  |  |  | 0.088 |  | 0.201 | -0.095 | -0.13 | -0.04 | -0.003 |  | 0.161 | -0.279 | 0.127 |  |  | 0.038 | -0.054 | 0.125 | -0.075
RNF26 (UniProt Q9BY78) | 0.111 |  |  |  |  |  |  |  | -0.161 |  | -0.094 |  |  |  | -0.011 |  |  |  |  | 0.083
RPS19 (UniProt M0R2L9) |  | 0.116 | 0 |  | -0.267 |  |  | -0.159 |  |  |  |  |  |  |  | -0.126 | 0.229 | 0.453 | -0.634 | 
RBM6 (UniProt P78332) | -0.048 | 0.062 | -0.109 | 0.025 | -0.194 | -0.052 | 0.099 | -0.06 |  | -0.317 | -0.012 |  |  |  |  | 0.028 | -0.072 | 0.222 | 0.017 | 
SCO2 (UniProt O43819) | -0.014 |  |  | -0.042 |  | 0.107 | -0.598 (active) | -0.078 | 0.006 | -0.266 | 0.011 | -0.001 | -0.092 | 0.118 | 0.039 | 0.014 | -0.035 | 0.015 | -0.078 | -0.058
RABGAP1L isoform 5 (UniProt Q5R372) |  | 0.112 | -0.003 | -0.054 | -0.047 | -0.002 | -0.246 | -0.094 |  | -0.051 |  |  | -0.315 (active) |  |  | 0.073 | 0.036 | -0.021 | 0.106 | -0.031
RPAIN isoform 8 (UniProt Q86UA6) |  |  |  | -0.043 |  | -0.022 | -0.017 | -0.044 | -0.093 | 0.014 |  |  | -0.012 |  | -0.142 | -0.042 |  |  |  | -0.064
RAB3IL1 (UniProt E9PK89) | 0.01 | -0.007 | -0.189 |  | -0.101 | 0.258 | 0.062 | 0.11 | 0.018 | -0.023 | 0.112 | 0.049 | -0.234 | 0.016 | 0.056 | -0.035 |  |  |  | -0.053
SDHAF4 (UniProt Q5VUM1) |  | -0.043 | -0.003 | 0.034 | 0.056 | 0.077 | -0.016 | 0.07 |  | -0.021 |  | 0.076 | 0.005 | 0.108 |  | -0.041 | 0.03 | -0.111 | 0.04 | -0.078
SLC12A5 (UniProt Q9H2X9) |  |  |  | -0.034 |  | 0.002 | -0.111 | -0.077 | -0.043 | -0.05 |  | 0.129 | -0.032 | -0.062 |  | 0.117 | -0.001 | -0.064 | 0.05 | 0.009
RMDN2 isoform 2 (UniProt Q96LZ7) |  | -0.556 | 0.661 |  | -0.115 |  |  |  | 0.116 |  |  |  |  |  | -0.104 |  | -0.231 | -0.018 | -0.275 | 
RPS3A (UniProt D6R9B6) |  |  |  | 0.155 |  |  | -0.41 | -0.391 |  | -0.234 |  |  |  |  |  |  |  |  |  | 
RAD50, A0A494C0Y7 | -0.249 |  |  | 0.028 |  | -0.012 | -0.032 | -0.159 | -0.175 | -0.103 | -0.086 | 0.095 |  | -0.279 | 0.016 | 0.058 | 0.167 | -0.28 | 0.103 | -0.022
